# In ChEMBL document CHEMBL1961873, “Compounds: GSK PKIS; Assays: Nanosyn kinase panel” (2012):
# Tests used:
# [1] = target: Sphingosine kinase 1 (Homo sapiens) (UniProt Q9NYA1); conditions: at 1 µM;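 note: mean SPHK1 inhibition value reported from the GSK PKIS kinase panel screen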
# [2] = target: T1, Sphingosine kinase 2 (Homo sapiens) (UniProt Q9NRA0); conditions: at 0.1 µM
# T1 sequence (whole entry): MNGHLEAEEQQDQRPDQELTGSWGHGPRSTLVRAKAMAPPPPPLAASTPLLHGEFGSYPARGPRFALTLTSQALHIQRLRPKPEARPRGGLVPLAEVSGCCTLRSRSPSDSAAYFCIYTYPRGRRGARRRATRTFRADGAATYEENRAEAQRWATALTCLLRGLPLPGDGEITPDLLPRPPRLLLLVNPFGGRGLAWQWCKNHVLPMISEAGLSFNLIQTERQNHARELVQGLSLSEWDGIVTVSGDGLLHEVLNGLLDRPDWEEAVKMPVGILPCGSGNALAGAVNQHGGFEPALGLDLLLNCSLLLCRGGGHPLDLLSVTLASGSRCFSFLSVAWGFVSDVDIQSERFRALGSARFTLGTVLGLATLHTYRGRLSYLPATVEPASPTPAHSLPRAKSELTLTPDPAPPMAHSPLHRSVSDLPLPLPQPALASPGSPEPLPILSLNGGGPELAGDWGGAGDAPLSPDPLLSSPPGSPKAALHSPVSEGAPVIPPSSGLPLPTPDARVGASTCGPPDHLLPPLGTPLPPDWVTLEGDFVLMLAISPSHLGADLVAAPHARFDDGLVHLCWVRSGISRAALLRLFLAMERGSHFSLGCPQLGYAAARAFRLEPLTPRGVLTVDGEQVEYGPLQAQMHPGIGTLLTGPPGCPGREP
# [3] = target: T1, Sphingosine kinase 2 (Homo sapiens); conditions: at 1 µM
# [4] = target: Casein kinase II subunit alpha (Homo sapiens) (UniProt P68400); conditions: at 0.1 µM
# [5] = target: Casein kinase II subunit alpha (Homo sapiens) (UniProt P68400); conditions: at 1 µM
# [6] = target: T2, Inhibitor of nuclear factor kappa-B kinase subunit alpha (Homo sapiens) (UniProt O15111); conditions: at 0.1 µM
# T2 sequence (whole entry): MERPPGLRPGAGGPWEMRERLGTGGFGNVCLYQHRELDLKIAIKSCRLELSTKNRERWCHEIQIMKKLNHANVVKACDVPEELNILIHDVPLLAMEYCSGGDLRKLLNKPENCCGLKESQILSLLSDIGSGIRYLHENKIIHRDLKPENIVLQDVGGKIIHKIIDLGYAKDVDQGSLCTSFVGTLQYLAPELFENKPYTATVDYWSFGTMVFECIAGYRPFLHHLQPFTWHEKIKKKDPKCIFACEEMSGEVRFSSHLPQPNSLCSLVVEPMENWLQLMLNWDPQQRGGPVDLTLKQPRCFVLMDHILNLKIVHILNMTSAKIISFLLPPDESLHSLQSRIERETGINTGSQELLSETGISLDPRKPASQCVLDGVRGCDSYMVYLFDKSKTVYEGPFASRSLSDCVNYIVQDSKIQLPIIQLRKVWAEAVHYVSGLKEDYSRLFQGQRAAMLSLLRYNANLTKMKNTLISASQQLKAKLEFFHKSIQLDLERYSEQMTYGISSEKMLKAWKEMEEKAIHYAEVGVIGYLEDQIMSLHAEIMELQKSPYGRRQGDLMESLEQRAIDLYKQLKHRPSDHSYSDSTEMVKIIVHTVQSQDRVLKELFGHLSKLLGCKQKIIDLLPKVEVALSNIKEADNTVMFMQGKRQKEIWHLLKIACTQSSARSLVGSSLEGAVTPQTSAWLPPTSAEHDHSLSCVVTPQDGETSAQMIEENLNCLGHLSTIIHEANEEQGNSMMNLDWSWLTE
# [7] = target: T2, Inhibitor of nuclear factor kappa-B kinase subunit alpha (Homo sapiens); conditions: at 1 µM
# [8] = target: T3, Inhibitor of nuclear factor kappa-B kinase subunit beta (Homo sapiens) (UniProt O14920); conditions: at 0.1 µM
# T3 sequence (whole entry): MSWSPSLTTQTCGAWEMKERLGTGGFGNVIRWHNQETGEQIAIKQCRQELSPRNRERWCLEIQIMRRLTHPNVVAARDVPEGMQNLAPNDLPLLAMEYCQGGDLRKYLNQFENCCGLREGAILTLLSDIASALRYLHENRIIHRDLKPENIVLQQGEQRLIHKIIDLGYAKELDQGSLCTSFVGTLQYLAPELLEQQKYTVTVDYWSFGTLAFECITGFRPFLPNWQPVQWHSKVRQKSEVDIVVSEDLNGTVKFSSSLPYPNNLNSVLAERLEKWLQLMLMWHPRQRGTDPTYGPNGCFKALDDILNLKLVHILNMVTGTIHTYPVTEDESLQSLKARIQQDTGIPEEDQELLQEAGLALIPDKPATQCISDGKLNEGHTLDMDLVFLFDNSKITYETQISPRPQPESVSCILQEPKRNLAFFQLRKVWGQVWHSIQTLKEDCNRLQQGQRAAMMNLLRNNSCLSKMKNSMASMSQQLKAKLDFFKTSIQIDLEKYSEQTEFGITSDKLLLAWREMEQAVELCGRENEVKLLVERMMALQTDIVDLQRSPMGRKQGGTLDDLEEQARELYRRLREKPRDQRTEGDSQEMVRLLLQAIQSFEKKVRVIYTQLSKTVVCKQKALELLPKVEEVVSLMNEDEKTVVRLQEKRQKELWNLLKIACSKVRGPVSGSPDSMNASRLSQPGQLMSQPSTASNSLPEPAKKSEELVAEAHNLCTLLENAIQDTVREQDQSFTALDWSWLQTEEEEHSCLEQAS
# [9] = target: T3, Inhibitor of nuclear factor kappa-B kinase subunit beta (Homo sapiens); conditions: at 1 µM
# [10] = target: T4, Inhibitor of nuclear factor kappa-B kinase subunit epsilon (Homo sapiens) (UniProt Q14164); conditions: at 0.1 µM
# T4 sequence (whole entry): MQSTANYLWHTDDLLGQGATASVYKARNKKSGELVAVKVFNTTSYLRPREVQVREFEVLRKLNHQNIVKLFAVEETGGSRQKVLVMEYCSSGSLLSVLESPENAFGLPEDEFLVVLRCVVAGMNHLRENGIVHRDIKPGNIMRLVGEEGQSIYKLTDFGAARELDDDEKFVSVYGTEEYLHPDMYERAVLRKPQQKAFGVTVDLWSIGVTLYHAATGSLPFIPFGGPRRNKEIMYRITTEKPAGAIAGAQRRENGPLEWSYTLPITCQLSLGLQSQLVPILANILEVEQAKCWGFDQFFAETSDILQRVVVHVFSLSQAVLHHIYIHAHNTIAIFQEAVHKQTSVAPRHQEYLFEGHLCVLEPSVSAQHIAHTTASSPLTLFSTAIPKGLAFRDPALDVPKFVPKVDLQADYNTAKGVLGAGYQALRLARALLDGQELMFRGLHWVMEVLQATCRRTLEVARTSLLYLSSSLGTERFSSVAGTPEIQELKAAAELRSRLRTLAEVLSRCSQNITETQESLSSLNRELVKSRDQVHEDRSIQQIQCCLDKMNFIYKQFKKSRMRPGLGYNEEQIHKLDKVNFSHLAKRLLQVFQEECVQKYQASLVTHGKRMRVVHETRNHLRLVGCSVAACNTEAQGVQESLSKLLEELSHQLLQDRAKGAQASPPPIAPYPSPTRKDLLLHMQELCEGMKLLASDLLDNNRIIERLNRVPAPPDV
# [11] = target: T4, Inhibitor of nuclear factor kappa-B kinase subunit epsilon (Homo sapiens); conditions: at 1 µM
# [12] = target: T5, Serine/threonine-protein kinase Nek1 (Homo sapiens) (UniProt Q96PY6); conditions: at 0.1 µM
# T5 sequence (whole entry): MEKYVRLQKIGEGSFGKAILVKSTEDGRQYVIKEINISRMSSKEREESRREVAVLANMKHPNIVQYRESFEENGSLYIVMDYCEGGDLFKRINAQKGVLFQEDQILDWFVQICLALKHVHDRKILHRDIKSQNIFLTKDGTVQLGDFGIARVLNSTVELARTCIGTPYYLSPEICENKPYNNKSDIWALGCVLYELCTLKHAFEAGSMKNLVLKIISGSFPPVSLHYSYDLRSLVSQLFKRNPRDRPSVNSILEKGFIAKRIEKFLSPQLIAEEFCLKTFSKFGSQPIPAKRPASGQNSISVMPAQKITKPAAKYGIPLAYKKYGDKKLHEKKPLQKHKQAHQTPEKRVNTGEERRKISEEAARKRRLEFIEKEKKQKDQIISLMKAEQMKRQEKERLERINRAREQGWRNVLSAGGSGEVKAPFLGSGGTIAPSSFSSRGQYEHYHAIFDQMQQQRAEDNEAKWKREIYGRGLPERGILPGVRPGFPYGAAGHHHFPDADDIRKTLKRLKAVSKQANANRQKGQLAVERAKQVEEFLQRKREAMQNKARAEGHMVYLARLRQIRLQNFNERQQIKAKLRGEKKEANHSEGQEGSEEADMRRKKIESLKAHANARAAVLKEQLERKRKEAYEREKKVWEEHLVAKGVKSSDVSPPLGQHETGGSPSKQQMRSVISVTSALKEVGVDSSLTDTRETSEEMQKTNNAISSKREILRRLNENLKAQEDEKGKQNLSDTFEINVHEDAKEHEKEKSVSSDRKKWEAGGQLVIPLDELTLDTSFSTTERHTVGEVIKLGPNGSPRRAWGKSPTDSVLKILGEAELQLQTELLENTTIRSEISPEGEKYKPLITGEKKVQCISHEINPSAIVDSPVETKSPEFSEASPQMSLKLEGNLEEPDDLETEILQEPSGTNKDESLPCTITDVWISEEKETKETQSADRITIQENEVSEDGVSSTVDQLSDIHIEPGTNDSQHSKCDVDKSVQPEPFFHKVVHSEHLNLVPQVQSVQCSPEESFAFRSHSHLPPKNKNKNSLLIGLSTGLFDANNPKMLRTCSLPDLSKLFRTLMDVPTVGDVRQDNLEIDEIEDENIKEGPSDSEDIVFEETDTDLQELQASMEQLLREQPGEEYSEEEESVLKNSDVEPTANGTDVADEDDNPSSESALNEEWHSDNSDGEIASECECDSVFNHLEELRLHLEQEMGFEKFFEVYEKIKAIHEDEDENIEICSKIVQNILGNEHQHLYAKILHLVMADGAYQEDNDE
# [13] = target: T5, Serine/threonine-protein kinase Nek1 (Homo sapiens); conditions: at 1 µM
# [14] = target: T6, Serine/threonine-protein kinase Nek2 (Homo sapiens) (UniProt P51955); conditions: at 0.1 µM
# T6 sequence (whole entry): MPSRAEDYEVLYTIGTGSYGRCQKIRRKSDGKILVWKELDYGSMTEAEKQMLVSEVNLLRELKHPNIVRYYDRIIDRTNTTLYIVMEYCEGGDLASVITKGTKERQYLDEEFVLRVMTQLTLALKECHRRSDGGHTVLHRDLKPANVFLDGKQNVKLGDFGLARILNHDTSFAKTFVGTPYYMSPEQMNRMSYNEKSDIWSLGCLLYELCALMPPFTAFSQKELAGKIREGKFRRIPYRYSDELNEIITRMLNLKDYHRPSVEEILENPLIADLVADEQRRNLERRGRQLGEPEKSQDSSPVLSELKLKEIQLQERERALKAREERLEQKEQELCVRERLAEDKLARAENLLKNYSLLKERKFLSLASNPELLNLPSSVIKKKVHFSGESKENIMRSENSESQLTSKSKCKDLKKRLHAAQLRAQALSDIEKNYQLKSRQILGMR
# [15] = target: T6, Serine/threonine-protein kinase Nek2 (Homo sapiens); conditions: at 1 µM
# [16] = target: Serine/threonine-protein kinase Nek6 (Homo sapiens) (UniProt Q9HC98); conditions: at 0.1 µM
# [17] = target: Serine/threonine-protein kinase Nek6 (Homo sapiens) (UniProt Q9HC98); conditions: at 1 µM
# [18] = target: Serine/threonine-protein kinase Nek7 (Homo sapiens) (UniProt Q8TDX7); conditions: at 0.1 µM
# [19] = target: Serine/threonine-protein kinase Nek7 (Homo sapiens) (UniProt Q8TDX7); conditions: at 1 µM
# [20] = target: T7, Serine/threonine-protein kinase Nek9 (Homo sapiens) (UniProt Q8TD19); conditions: at 0.1 µM;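 note: reported value is the mean percent inhibition of NEK9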
# T7 sequence (whole entry): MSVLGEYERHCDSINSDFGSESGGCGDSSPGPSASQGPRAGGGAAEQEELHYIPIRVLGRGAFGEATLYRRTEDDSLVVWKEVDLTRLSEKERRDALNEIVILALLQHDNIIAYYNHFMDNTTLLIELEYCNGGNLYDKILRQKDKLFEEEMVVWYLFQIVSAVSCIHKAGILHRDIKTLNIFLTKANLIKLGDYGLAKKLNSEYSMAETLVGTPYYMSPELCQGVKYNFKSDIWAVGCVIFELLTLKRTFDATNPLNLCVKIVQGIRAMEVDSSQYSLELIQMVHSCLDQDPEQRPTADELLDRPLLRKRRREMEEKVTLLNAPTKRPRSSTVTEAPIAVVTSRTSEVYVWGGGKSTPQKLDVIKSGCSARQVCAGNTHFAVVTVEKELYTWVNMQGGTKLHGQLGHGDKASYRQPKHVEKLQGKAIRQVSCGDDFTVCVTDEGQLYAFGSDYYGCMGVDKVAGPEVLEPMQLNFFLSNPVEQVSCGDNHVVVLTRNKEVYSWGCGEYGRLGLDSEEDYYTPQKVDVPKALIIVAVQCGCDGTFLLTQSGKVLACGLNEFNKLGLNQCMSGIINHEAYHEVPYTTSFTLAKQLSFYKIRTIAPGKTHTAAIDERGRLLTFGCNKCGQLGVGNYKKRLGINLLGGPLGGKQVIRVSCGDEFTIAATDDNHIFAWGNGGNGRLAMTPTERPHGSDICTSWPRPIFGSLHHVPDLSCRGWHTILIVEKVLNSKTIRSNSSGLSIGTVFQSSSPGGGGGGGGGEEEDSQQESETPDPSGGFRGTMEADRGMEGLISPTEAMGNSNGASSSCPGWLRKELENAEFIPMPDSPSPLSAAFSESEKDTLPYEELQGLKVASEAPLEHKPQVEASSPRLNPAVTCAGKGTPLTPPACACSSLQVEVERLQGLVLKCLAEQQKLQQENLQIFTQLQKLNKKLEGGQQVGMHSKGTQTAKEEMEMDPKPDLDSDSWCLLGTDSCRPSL
# Sequence of Serine/threonine-protein kinase Nek7 (Homo sapiens) (Q8TDX7 whole entry, looked up): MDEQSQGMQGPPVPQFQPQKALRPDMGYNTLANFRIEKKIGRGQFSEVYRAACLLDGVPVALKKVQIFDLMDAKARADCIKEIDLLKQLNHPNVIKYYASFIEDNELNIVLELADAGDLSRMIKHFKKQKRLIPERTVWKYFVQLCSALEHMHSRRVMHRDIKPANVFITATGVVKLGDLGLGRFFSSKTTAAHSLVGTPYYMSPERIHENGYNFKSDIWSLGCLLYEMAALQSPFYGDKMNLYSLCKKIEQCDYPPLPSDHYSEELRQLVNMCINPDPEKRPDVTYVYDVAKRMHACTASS
# Sequence of Serine/threonine-protein kinase Nek6 (Homo sapiens) (Q9HC98 whole entry): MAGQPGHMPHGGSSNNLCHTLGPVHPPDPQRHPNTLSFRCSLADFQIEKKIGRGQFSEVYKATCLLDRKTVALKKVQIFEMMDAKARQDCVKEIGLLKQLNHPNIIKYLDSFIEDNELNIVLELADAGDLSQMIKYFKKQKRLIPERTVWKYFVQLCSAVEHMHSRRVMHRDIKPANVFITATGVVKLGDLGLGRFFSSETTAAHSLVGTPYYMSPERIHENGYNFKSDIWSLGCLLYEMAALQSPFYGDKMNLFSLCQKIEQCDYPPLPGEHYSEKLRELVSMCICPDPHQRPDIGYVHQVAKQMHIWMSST
# Sequence of Casein kinase II subunit alpha (Homo sapiens) (P68400 whole entry, looked up): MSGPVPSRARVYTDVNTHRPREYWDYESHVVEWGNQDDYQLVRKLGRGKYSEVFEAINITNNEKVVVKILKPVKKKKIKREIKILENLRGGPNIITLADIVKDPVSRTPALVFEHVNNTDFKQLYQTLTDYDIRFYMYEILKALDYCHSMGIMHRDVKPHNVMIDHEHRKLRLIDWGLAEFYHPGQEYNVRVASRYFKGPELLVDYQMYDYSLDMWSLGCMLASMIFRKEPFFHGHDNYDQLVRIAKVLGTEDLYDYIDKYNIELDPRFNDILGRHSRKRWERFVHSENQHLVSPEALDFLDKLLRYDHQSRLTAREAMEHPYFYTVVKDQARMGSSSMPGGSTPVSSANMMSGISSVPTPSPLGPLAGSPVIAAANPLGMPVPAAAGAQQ
# Sequence of Sphingosine kinase 1 (Homo sapiens) (Q9NYA1 whole entry): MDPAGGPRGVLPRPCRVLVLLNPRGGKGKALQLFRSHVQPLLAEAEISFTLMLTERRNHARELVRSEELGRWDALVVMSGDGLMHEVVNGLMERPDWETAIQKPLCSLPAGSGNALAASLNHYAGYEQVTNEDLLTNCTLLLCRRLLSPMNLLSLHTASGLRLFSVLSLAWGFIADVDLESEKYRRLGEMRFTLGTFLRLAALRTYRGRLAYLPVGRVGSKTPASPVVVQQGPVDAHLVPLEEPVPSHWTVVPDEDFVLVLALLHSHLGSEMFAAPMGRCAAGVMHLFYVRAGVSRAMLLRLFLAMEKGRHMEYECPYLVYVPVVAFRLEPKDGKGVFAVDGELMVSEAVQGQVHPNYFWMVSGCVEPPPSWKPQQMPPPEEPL
Structure (SMILES),inhibition [1] [%],inhibition [2] [%],inhibition [3] [%],inhibition [4] [%],inhibition [5] [%],inhibition [6] [%],inhibition [7] [%],inhibition [8] [%],inhibition [9] [%],inhibition [10] [%],inhibition [11] [%],inhibition [12] [%],inhibition [13] [%],inhibition [14] [%],inhibition [15] [%],inhibition [16] [%],inhibition [17] [%],inhibition [18] [%],inhibition [19] [%],inhibition [20] [%]
c1ccc(Nc2ncc(-c3ccccc3)o2)cc1,5.25,0.84,7.14,8.1,4.81,4.42,6.78,5.92,7.79,3.13,8.49,2.71,2.57,5.93,0.59,1.04,0.47,3.1,9.54,12.2
Cc1cc(-c2ccccn2)cc(C)c1/C=C/c1cncc(-c2nn[nH]n2)c1,0.83,0,0,7.89,6.35,5.76,7.54,4.37,6.71,7.41,5.98,1.6,2.75,5.75,4.38,0.78,3.18,2.68,7.82,5.24
